Reference: PubChem BioAssay (Tox21)
Values joined by “and” are separate entries in the source; they are usually repeats but may differ in a detail not shown here. Identical values can stand only once. A structure can be active in one record and inactive in another. Active and inactive are the calls of the source. Entries that show only a call come without a potency. Unless noted, calls follow the shape of the dose curve; as a rule, active = well fitted curve in the direction sought with a large enough effect in the repeat runs; inconclusive = weak or mixed curves; inactive = no such curve, though single readings can be large; an effect the other way counts as inactive or inconclusive. Positions of bridges follow the written chain, without caps; N, C: chain ends. Residues, ends and D or L forms follow the SMILES beside them.

What was measured:
[1] = qHTS assay to identify small molecule antagonists of the thyroid receptor (TR) signaling pathway (AID 743065); also: nearly all actives have a fitted effect of over 55% in size; also: potency is read from the fitted curve at half-maximal effect
Outline: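 GH3.TRE-Luc rat pituitary cells (two TREs driving luciferase) were dosed with compound, then stimulated with 1 nM T3 (final) for 23.5 h at 37 C. ONE-Glo luminescence was the read-out, with CellTiter-Fluor fluorescence as the cytotoxicity counter-screen.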

[2] = system: thyroid hormone receptor (rat, GH3 cells); test: qHTS assay to identify small molecule agonists of the thyroid receptor (TR) signaling pathway (AID 743066; calls by dose curve)
[3] = target: Estrogen receptor (Homo sapiens) (UniProt P03372); test: qHTS assay to identify small molecule antagonists of the estrogen receptor alpha (ER-alpha) signaling pathway (AID 743069; active = well fitted curve in the direction sought with a large enough effect in the signal ratio in the repeat runs, not every such curve was filed as active; inconclusive = weak or mixed curves, or effect the other way; inactive = no such curve, though single readings can be large or run the other way; the % refers to the signal ratio; also: potency is read from the fitted curve at half-maximal effect)
Outline: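 In this cell-based reporter format, GripTite HEK293 cells harbouring ER-alpha-UAS-bla were grown overnight with 2% charcoal-stripped FBS, dosed with DMSO-dissolved compounds, then challenged with 17beta-estradiol. After 18 hr at 37C, beta-lactamase activity was detected by FRET fluorescence.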

[4] = target: Estrogen receptor (Homo sapiens) (UniProt P03372); test: qHTS assay to identify small molecule agonists of the estrogen receptor alpha (ER-alpha) signaling pathway (AID 743075; calls by dose curve; also: potency is read from the fitted curve at half-maximal effect)
[5] = target: Estrogen receptor (Homo sapiens) (UniProt P03372); test: qHTS assay to identify small molecule agonists of the estrogen receptor alpha (ER-alpha) signaling pathway using the BG1 cell line (AID 743079); conditions: BG1Luc4E2 cells, ERE-luciferase agonist, 22 h; activation: at 70.3 µM (top of the series); also: nearly all actives have a fitted effect of over 20% in size; also: potency is read from the fitted curve at half-maximal effect
[6] = qHTS assay to identify small molecule antagonists of the estrogen receptor alpha (ER-alpha) signaling pathway using the BG1 cell line - cell viability counter screen (AID 743081);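 also: compound given together with 17beta-estradiol as the ER stimulus; nearly all actives have a fitted effect of over 45% in size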; also: potency is read from the fitted curve at half-maximal effect
[7] = target: Aromatase (Homo sapiens) (UniProt P11511); test: qHTS assay to identify aromatase inhibitors (AID 743083); also: nearly all actives have a fitted effect of over 55% in size; also: potency is read from the fitted curve at half-maximal effect
[8] = qHTS assay to identify aromatase inhibitors - cell viability counter screen (AID 743084);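 also: cells stimulated with testosterone during compound exposure; nearly all actives have a fitted effect of over 55% in size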
[9] = target: Aryl hydrocarbon receptor (Homo sapiens) (UniProt P35869); test: qHTS assay to identify small molecule that activate the aryl hydrocarbon receptor (AhR) signaling pathway (AID 743085);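 also: HG2L7.5c1 human HepG2 liver cells with stably integrated DRE-driven firefly reporter; nearly all actives have a fitted effect of over 15% in size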
Outline: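 Luminescence read-out: ONE-Glo reagent, 30 min at room temperature, in HG2L7.5c1 HepG2 reporter cells treated 24 h at 37C. Viability was measured beforehand by CellTiter-Fluor fluorescence after 30 min at 37C.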

[10] = qHTS assay to identify small molecule that activate the aryl hydrocarbon receptor (AhR) signaling pathway - cell viability counter screen (AID 743086); also: nearly all actives have a fitted effect of over 45% in size; also: potency is read from the fitted curve at half-maximal effect
Outline: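 HepG2-AhR-luc (HG2L7.5c1) cells, 4000/well, treated 24 h at 37 C with compound; viability measured as CellTiter-Fluor fluorescence after 30 min in the same wells as the luciferase read.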

[11] = qHTS assay to identify small molecule phospholipidosis (PLD) inducers (AID 1259344; active = well fitted curve in the direction sought with a large enough effect; inconclusive = small, poorly fitted or top-dose-only effect, or another doubt; inactive = no such curve, though single readings can be large; an effect the other way counts as inactive or inconclusive)
Outline: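 Image-based: LipidTOX Red pit count/intensity per well and per cell; HepG2, 24 h compound at 37 C, PFA fixation, Hoechst counterstain.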

[12] = qHTS assay to identify small molecule antagonists of the estrogen receptor alpha (ER-alpha) signaling pathway using the BG1 cell line (AID 743080; calls by dose curve;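 also: BG1 cells stimulated with 17beta-estradiol alongside compound; nearly all actives have a fitted effect of over 25% in size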; also: potency is read from the fitted curve at half-maximal effect)
Outline: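 BG1-Luc-4E2 cells (endogenous full-length ER-alpha, stable 4×ERE-luciferase) were starved 5 days in phenol-red-free medium with 10% charcoal-stripped FBS, plated 24 h, then given compound plus 17beta-estradiol for 21.5 h at 37 C; ONE-Glo luminescence read after 30 min.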

[13] = target: Peroxisome proliferator-activated receptor gamma (Homo sapiens) (UniProt P37231); test: qHTS assay to identify small molecule agonists of the peroxisome proliferator-activated receptor gamma (PPARg) signaling pathway (AID 743094; active = well fitted activation curve with a large enough effect in the signal ratio in the repeat runs, not every such curve was filed as active; inconclusive = weak or mixed curves, or effect the other way; inactive = no such curve, though single readings can be large or run the other way; the % refers to the signal ratio)
Outline: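 Cells from the PPARg UAS-bla HEK293H line are plated and incubated 5 h at 37C. Compounds in DMSO are pinned in and left 17 h at 37C. LiveBLAzer B/G substrate is then added for 1 h at room temperature before fluorescence is measured.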

[14] = qHTS assay to identify small molecule antagonists of the thyroid receptor (TR) signaling pathway - cell viability counter screen (AID 743064); also: nearly all actives have a fitted effect of over 50% in size; also: potency is read from the fitted curve at half-maximal effect
Outline: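 GH3.TRE-Luc cells, 4 h pre-plating; cpd + T3 1 nM final; 37 °C 23.5 h; CellTiter-Fluor 30 min; fluorescence read.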

[15] = qHTS assay to identify small molecule antagonists of the estrogen receptor alpha (ER-alpha) signaling pathway - cell viability counter screen (AID 743074; calls by dose curve; also: nearly all actives have a fitted effect of over 45% in size; also: potency is read from the fitted curve at half-maximal effect)

Sequence of Aromatase (Homo sapiens) (P11511 whole entry, looked up): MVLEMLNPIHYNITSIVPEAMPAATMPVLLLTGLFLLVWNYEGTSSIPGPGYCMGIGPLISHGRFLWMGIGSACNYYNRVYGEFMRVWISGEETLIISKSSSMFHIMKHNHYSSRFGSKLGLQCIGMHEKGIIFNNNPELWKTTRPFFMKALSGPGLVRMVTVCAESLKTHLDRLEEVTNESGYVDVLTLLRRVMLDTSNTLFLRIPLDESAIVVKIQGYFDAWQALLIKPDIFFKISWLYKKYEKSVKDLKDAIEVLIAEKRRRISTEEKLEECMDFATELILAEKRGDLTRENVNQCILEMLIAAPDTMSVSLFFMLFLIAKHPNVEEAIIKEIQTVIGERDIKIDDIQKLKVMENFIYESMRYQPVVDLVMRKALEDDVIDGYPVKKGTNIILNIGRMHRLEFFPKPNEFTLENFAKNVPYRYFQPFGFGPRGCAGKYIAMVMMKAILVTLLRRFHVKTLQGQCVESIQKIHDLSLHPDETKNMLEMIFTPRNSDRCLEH
Sequence of Peroxisome proliferator-activated receptor gamma (Homo sapiens) (P37231 whole entry, looked up): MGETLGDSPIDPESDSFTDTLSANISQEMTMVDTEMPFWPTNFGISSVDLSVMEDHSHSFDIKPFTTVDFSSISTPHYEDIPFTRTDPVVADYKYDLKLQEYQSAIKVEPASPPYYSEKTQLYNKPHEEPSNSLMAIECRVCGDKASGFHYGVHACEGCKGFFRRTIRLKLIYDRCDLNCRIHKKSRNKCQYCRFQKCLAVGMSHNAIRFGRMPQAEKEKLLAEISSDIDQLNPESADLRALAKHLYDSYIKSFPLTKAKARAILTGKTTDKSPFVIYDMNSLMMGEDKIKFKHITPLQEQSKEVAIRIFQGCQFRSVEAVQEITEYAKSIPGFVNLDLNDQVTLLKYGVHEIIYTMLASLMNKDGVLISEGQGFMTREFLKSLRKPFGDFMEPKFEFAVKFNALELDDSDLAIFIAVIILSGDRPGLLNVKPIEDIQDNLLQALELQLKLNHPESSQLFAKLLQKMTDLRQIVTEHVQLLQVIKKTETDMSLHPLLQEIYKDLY
Sequence of Aryl hydrocarbon receptor (Homo sapiens) (P35869 whole entry, looked up): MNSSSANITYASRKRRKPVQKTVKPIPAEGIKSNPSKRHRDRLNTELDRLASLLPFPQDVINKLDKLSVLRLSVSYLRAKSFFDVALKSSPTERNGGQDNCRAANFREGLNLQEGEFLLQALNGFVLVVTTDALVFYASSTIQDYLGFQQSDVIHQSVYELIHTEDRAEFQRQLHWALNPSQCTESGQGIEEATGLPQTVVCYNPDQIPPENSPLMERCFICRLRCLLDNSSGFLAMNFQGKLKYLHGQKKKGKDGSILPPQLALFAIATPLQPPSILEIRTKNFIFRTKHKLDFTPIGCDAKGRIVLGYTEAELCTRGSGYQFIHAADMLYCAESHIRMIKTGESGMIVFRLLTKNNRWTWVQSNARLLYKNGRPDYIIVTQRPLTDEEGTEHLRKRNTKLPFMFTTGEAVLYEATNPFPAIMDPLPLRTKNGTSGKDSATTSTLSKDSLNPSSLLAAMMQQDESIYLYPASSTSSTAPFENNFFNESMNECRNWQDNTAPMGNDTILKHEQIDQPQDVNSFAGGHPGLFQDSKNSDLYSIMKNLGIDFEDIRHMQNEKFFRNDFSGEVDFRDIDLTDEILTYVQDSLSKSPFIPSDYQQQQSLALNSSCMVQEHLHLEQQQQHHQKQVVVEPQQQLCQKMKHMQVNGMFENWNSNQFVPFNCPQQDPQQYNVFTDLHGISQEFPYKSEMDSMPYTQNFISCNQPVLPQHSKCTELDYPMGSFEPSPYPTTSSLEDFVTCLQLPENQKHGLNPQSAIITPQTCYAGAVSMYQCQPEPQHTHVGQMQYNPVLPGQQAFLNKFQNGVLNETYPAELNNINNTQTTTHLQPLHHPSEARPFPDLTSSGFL
Sequence of Estrogen receptor (Homo sapiens) (P03372 whole entry, looked up): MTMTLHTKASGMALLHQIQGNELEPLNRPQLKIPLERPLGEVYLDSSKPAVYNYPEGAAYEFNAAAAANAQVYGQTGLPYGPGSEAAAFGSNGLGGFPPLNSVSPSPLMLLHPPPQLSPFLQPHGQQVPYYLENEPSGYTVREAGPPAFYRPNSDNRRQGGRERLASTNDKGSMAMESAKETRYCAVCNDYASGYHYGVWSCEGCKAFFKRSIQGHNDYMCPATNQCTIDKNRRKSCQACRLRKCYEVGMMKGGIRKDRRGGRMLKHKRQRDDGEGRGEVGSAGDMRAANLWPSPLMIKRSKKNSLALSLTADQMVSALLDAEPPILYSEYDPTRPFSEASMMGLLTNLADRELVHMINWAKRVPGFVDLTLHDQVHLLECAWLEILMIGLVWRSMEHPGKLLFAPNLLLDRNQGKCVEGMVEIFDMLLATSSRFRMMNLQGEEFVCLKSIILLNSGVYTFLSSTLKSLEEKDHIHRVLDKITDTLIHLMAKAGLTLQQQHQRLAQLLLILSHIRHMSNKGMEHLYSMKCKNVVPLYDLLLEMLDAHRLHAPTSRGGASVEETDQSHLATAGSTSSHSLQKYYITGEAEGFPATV

SMILES	Potency [1]	Potency [2]	Potency [3]	Potency [4]	Potency [5]	Potency [6]	Potency [7]	Potency [8]	Potency [9]	Potency [10]	PLD induction [11]	Potency [12]	Potency [13]	Potency [14]	Potency [15]	Potency [11]	activation [5]
C#CCC(Cc1cnc2nc(N)nc(N)c2n1)c1ccc(C(=O)N[C@@H](CCC(=O)O)C(=O)O)cc1 (stereo partly drawn)	0.75 µM (active)	inactive	inactive	inactive	inactive	inactive	inactive	inactive	inactive	inactive	6.01% [at 0.306 µM] (inactive)	–	–	–	–	–	–
CCOC(=O)COc1ccc2c(C)c(CCN(CC)CC)c(=O)oc2c1	inactive	inactive	inactive	inactive	inactive	inactive	inactive	inactive	inactive	inactive	-3.34% [at 7.66 µM] (inactive)	inactive	inactive	–	–	–	–
CCCCOC(=O)C(=O)Nc1cccc(-c2nn[nH]n2)c1	–	–	–	inactive	inactive	–	inactive	inactive	inactive	inactive	–	inactive	inactive	inactive	inactive	inactive	–
C/C(=C(\CCOC(=O)c1ccccc1)SS/C(CCOC(=O)c1ccccc1)=C(/C)N(C=O)Cc1cnc(C)nc1N)N(C=O)Cc1cnc(C)nc1N	23.7 µM (active)	inactive	–	inactive	–	inactive	inactive	inactive	inactive	inactive	–	–	inactive	–	inactive	inactive	–
CCC(C)(C)OC(=O)N[C@@H](Cc1c[nH]c2ccccc12)C(=O)N[C@@H](CCSC)C(=O)N[C@@H](CC(=O)O)C(=O)N[C@@H](Cc1ccccc1)C(N)=O	inactive	inactive	inactive	inactive	inactive	–	inactive	inactive	inactive	inactive	–	inactive	inactive	–	inactive	inactive	–
NCCC[C@H](N)C(=O)O	inactive	inactive	inactive	inactive	inactive	–	inactive	inactive	inactive	–	–	inactive	inactive	–	–	inactive	–
CCCCc1cc2c(=O)c(C(=O)OC)c[nH]c2cc1OCc1ccccc1	inactive	inactive	inactive	inactive	inactive	–	inactive	inactive	inactive	inactive	–	inactive	inactive	–	inactive	inactive	–
Cc1onc(-c2ccccc2)c1C(=O)N[C@@H]1C(=O)N2[C@@H]1SC(C)(C)[C@@H]2C(=O)O	inactive	inactive	inactive	inactive	inactive	inactive	inactive	inactive	inactive	inactive	-3.09% [at 7.66 µM] (inactive)	inactive	inactive	–	–	–	–
CCCCCCCCCCCCCCCCSCC(COC)COP(=O)([O-])OCC[N+](C)(C)C (stereo not drawn)	18.8 µM (active)	–	–	inactive	inactive	inactive	–	inactive	inactive	inactive	–	inactive	inactive	–	inactive	inactive	–
CC(C)(C)NC(=O)[C@H]1CC[C@H]2[C@@H]3CC=C4C=C(C(=O)O)CC[C@]4(C)[C@H]3CC[C@]12C	inactive	inactive	inactive	inactive	inactive	–	inactive	inactive	inactive	inactive	–	inactive	–	–	–	inactive	–
O=P(O)(O)C(O)(Cc1cnc2ccccn12)P(=O)(O)O	inactive	inactive	–	inactive	inactive	–	inactive	inactive	–	inactive	–	inactive	inactive	–	inactive	inactive	–
CC1(C)S[C@@H]2[C@H](NC(=O)Cc3ccccc3)C(=O)N2[C@H]1C(=O)O	–	–	inactive	inactive	inactive	inactive	inactive	inactive	inactive	inactive	–	inactive	inactive	inactive	inactive	inactive	–
COc1cc([C@@H]2c3cc4c(cc3C(O[C@@H]3O[C@@H]5CO[C@@H](C)O[C@H]5[C@H](O)[C@H]3O)C3COC(=O)[C@@H]32)OCO4)cc(OC)c1OP(=O)(O)O (stereo partly drawn)	11.9 µM (active)	inactive	–	inactive	11.9 µM (active) and inactive	–	inactive	inactive	–	inactive	0.0559% [at 1.53 µM] (inactive)	inactive	inactive	–	–	–	–
NC[C@@H]1O[C@H](O[C@H]2[C@@H](O)[C@H](O[C@@H]3[C@@H](O)[C@H](N)C[C@H](N)[C@H]3O[C@H]3O[C@H](CO)[C@@H](O)[C@H](O)[C@H]3N)O[C@@H]2CO)[C@H](N)[C@@H](O)[C@@H]1O	–	–	inactive	inactive	26.6 µM (active)	inactive	inactive	inactive	inactive	inactive	–	inactive	inactive	inactive	inactive	inactive	–
Cc1c(N)nc(C(CC(N)=O)NCC(N)C(N)=O)nc1C(=O)NC(C(=O)NC(C)C(O)C(C)C(=O)NC(C(=O)NCCc1nc(-c2nc(C(=O)NCCCN[C@@H](C)c3ccccc3)cs2)cs1)C(C)O)C(O[C@@H]1O[C@@H](CO)[C@@H](O)[C@H](O)[C@@H]1O[C@H]1O[C@H](CO)[C@@H](O)[C@H](OC(N)=O)[C@@H]1O)c1cnc[nH]1 (stereo partly drawn)	3.76 µM (active)	inactive	–	–	–	inactive	–	–	–	inactive	1.81% [at 7.66 µM] (inactive)	–	–	–	inactive	–	–
C[C@H]1C[C@@H]2[C@H]([C@@H](O)C[C@@]3(C)[C@H]2CC[C@]3(O)C(=O)COC(=O)CCC(=O)O)[C@@]2(C)C=CC(=O)C=C12	inactive	inactive	–	–	–	inactive	inactive	inactive	inactive	–	0.704% [at 7.66 µM] (inactive)	–	inactive	–	10.7 µM (active)	–	–
CCN(CC)CCOC(=O)c1ccc(N)cc1Cl	inactive	inactive	inactive	inactive	inactive	–	inactive	inactive	–	inactive	–	inactive	inactive	–	inactive	inactive	–
CC1=C(C(=O)OCCN(Cc2ccccc2)c2ccccc2)C(c2cccc([N+](=O)[O-])c2)C(P2(=O)OCC(C)(C)CO2)=C(C)N1 (stereo not drawn)	13.3 µM (active)	inactive	–	inactive	inactive	inactive	–	–	inactive	–	-1.08% [at 7.66 µM] (inactive)	inactive	–	–	inactive	–	–
CCC(=O)O[C@H]1CC[C@H]2[C@@H]3CCc4cc(O)ccc4[C@H]3CC[C@]12C	26.6 µM (active)	–	–	0.0013 µM [inconclusive] (active)	–	inactive	inactive	inactive	–	inactive	–	inactive	inactive	–	inactive	inactive	52.2% (active)
CCCCCCCCCCCCCCCCCCOP(=O)([O-])OC1CC[N+](C)(C)CC1	inactive	inactive	inactive	inactive	inactive	inactive	inactive	inactive	inactive	inactive	–	inactive	inactive	–	–	inactive	–
CCCCCCC(=O)O[C@H]1CC[C@H]2[C@@H]3CCc4cc(O)ccc4[C@H]3CC[C@]12C	21.1 µM (active)	–	–	0.0007 µM [inconclusive] (active)	–	inactive	inactive	inactive	inactive	inactive	–	–	–	–	–	inactive	66.1% (active)
C[C@H](/C=C/[C@H](C)C(C)(C)O)[C@H]1CC[C@H]2/C(=C/C=C3C[C@@H](O)C[C@H](O)C3)CCC[C@]12C	16.8 µM (active)	–	23.9 µM [inconclusive] (active)	inactive	–	inactive	inactive	inactive	inactive	inactive	–	29.8 µM (active)	inactive	–	–	inactive	–
Nc1ccn(C[C@@H](CO)OCP(=O)(O)O)c(=O)n1	inactive	inactive	inactive	–	–	–	inactive	inactive	inactive	inactive	-2.23% [at 7.66 µM] (inactive)	inactive	inactive	–	inactive	–	–
c1cnc2cc3c(cc2n1)[C@@H]1CNC[C@H]3C1	inactive	inactive	inactive	inactive	inactive	inactive	inactive	inactive	inactive	inactive	–	–	inactive	–	inactive	inactive	–
CC#CCC(C)[C@H](O)/C=C/[C@@H]1[C@H]2c3cccc(CCCC(=O)O)c3O[C@H]2C[C@H]1O (stereo partly drawn)	inactive	inactive	–	–	26.6 µM (active)	inactive	inactive	inactive	inactive	inactive	–	–	–	–	inactive	inactive	–
O=P(O)(O)OC(CO)CO	inactive	inactive	inactive	inactive	inactive	inactive	inactive	inactive	inactive	inactive	–	inactive	inactive	–	inactive	inactive	–
CCCCCCCCCCCCCCCC(=O)OC[C@@H](NC(=O)C(Cl)Cl)[C@H](O)c1ccc([N+](=O)[O-])cc1	inactive	inactive	inactive	–	inactive	inactive	inactive	inactive	inactive	inactive	–	inactive	inactive	–	–	inactive	–
NCCCC[C@H](NC(=O)[C@@H]1CCCN1C(=O)[C@@H]1CSSC[C@H](NC(=O)CNC(=O)CNC(=O)CN)C(=O)N[C@@H](Cc2ccc(O)cc2)C(=O)N[C@@H](Cc2ccccc2)C(=O)N[C@@H](CCC(N)=O)C(=O)N[C@@H](CC(N)=O)C(=O)N1)C(=O)NCC(N)=O (H-GGGCYFQNCPKG-NH2; disulfide 4-9)	inactive	inactive	–	–	–	–	inactive	inactive	inactive	inactive	–	–	inactive	–	inactive	inactive	–
CCC(C)[C@H]1O[C@]2(C=C[C@@H]1C)C[C@@H]1C[C@@H](C/C=C(\C)[C@@H](O[C@H]3C[C@H](OC)[C@@H](O[C@H]4C[C@H](OC)[C@H](NC(C)=O)[C@H](C)O4)[C@H](C)O3)[C@@H](C)/C=C/C=C3\CO[C@@H]4[C@H](O)C(C)=C[C@@H](C(=O)O1)[C@]34O)O2 (stereo partly drawn)	–	–	1.69 µM [inconclusive] (active)	inactive	–	23.7 µM (active) and inactive	inactive	inactive	inactive	11.9 µM (active) and 29.8 µM (active)	–	–	–	2.66 µM (active) and 7.5 µM (active)	8.49 µM (active) and 26.8 µM (active)	inactive	–
O=[N+]([O-])c1ccc(Oc2ccc(N=C=S)cc2)cc1	29.8 µM (active)	inactive	–	inactive	–	–	26.6 µM (active)	inactive	inactive	inactive	–	–	–	–	inactive	inactive	–
